# Data from PubChem BioAssay AID463173 (ICCB-Longwood Screening Facility, Harvard Medical School, 2010).
# Out of some 52,000 compounds screened, about 1,700 (3.3%) were called active. Cut-off read from the data, not from the text of the source: active = survival mostly below about 52% (no sharp cut-off); inactive = mostly above about 56%. Only a selection was taken, and actives are over-represented in it overall.
# System: Wild type
# Experiment: S. aureus survival, RN4220 and DeltatarO strains – OD600, teichoic acid synthesis inhibitors, primary screen (AID 463173)
# Settings: S. aureus RN4220 wild type/DeltatarO growth, OD600, 18 h, stronger effect = lower value, screened at 18.75 µg/mL (by protocol)
row,SMILES,survival
1,O=C(Nc1cc(C(F)(F)F)ccc1Cl)c1cc(S(=O)(=O)NCc2ccccc2)ccc1F,14% (active)
2,CCCCOc1ccc(CNC(=O)c2cc3n(n2)CCCN(Cc2ccc(C)cc2)C3=O)cc1,63% (inactive)
3,Cc1ccc(Cn2cc(S(=O)(=O)c3ccccc3)c(=O)c3cc(F)c(N4CCOCC4)cc32)cc1,58% (inactive)
4,COC(=O)c1ccc(Cn2c(SCc3ccccc3F)nc3ccncc32)cc1,74% (inactive)
5,CCOC(=O)c1sc2ncn(CC(=O)Nc3ccc(OC)c(Cl)c3)c(=O)c2c1C,78% (inactive)
6,CCc1cccc(NC(=O)CSc2ncc3c(n2)-c2ccccc2N(CC)S3(=O)=O)c1,95% (inactive)
7,CCc1ccc2ncc3c(-c4ccc(C)cc4)nn(CC(=O)Nc4ccc(C)cc4)c3c2c1,47% (inactive)
8,Cc1cccc(NC(=O)Cn2c(=O)oc3cc(S(=O)(=O)NCc4ccccc4)ccc32)c1,92% (inactive)
9,Cc1ccc(N(O)C(=O)Nc2ccccc2)cc1,119% (inactive)
10,CC(=O)c1ccc(NS(=O)(=O)c2cnc(N)nc2)cc1,1% (active)
11,Cc1nc2c(-c3ccccc3)c(C)[nH]n2c(=O)c1Cc1ccc(C(C)C)cc1,-5% (active)
12,Cc1ccc(Cn2cnc3nc4c(cc3c2=O)CC(C)CC4)cc1 (stereo not drawn),-3% (active)
13,CCc1cccc(NC(=O)c2ccc(NC(=O)N3CCSc4ncccc43)cc2)c1,-3% (active)
14,CCc1ccc(NC(=O)Cn2c(=O)n(CCC(=O)NCCc3ccc(OC)c(OC)c3)c(=O)c3ccccc32)cc1,102% (inactive)
15,CCc1ccccc1N(CC)C(=O)c1cc2c(s1)-c1ccccc1SC2,-1% (active)
16,COc1cc(Cl)c(C)cc1NC(=O)c1cc2ccc3cccnc3c2[nH]1,73% (inactive)
17,COc1ccc(NC(c2nnc(-c3ccccc3)o2)c2ccccc2F)cc1Cl (stereo not drawn),65% (inactive)
18,O=C(Nc1cccc2c1CCCC2)N1CCOc2ccc(Cl)cc21,83% (inactive)
19,Cc1ccc(C)c(Nc2nc(-c3ccccc3)c3cc(Br)ccc3n2)c1,42% (inactive)
20,CCCN1CCN(c2nnc(-n3cccc3C(=O)Nc3cc(Cl)ccc3C)s2)CC1,82% (inactive)
21,CCCN(Cc1cccs1)C(=O)Nc1ccc(Br)cc1F,76% (inactive)
22,COc1cccc(OC)c1Cn1nnc2c(=O)[nH]c(C3CCN(C(=O)c4ccccc4)CC3)nc21,76% (inactive)
23,COc1ccc(-c2cc(C(=O)N3CCN(c4ccc(F)cc4)CC3)no2)cc1OC,72% (inactive)
24,CCCCCN1C(C(=O)c2ccccc2)=C(NC(C)=O)c2ccccc2S1(=O)=O,60% (inactive)

row,SMILES,survival
1,CCc1ccc(CNC(=O)c2ccc(-c3nc(CSc4ccc(C)cc4)c(C)o3)cc2)cc1,63% (inactive)
2,O=C(CSc1nccn1Cc1ccccc1)Nc1nc2ccccc2s1,121% (inactive)
3,CCn1c(=O)c2cc(C(=O)N(CCN(C)C)Cc3ccccc3)sc2c2ccccc21,75% (inactive)
4,CCCC(=O)NCCc1nc2ccccc2n1Cc1c(F)cccc1Cl,66% (inactive)
5,COCCN1C(=O)c2[nH]nc(-c3ccccc3O)c2C1c1ccc(OCc2ccccc2)c(OC)c1 (stereo not drawn),43% (inactive)
6,CCc1nn2c(=O)cc(COC(=O)c3cccc(NC(=O)CCc4ccccc4)c3)nc2s1,72% (inactive)
7,CCc1ccc(NC(=O)c2ccc3c(c2)nnn3CC)cc1,-6% (active)
8,COc1ccc2sc(N(Cc3cccnc3)C(=O)c3ccco3)nc2c1,-4% (active)
9,Cc1c(Cl)cccc1-n1ncc(C(=O)NC2CCCC2)c1C1CCN(C(=O)OC(C)(C)C)CC1,66% (inactive)
10,CC1CCN(C(=O)CSc2c3c(nc4ccc(Cl)cc24)CCCC3)CC1,-1% (active)
11,Cc1ccccc1C(=O)Nc1ccccc1C(=O)OCc1cc(=O)n2ccsc2n1,98% (inactive)
12,COc1cc(NC(=O)Cn2cc(S(=O)(=O)c3ccccc3)c(=O)c3ccccc32)cc(OC)c1,78% (inactive)
13,CN1C(=O)Cc2cc(S(=O)(=O)CCC(=O)N3CCN(c4cccc(Cl)c4)CC3)ccc21,83% (inactive)
14,CCOc1ccc(C(=O)CSc2nc3cc(C(=O)NC4CCCC4)ccc3c(=O)n2CC2CCCO2)cc1 (stereo not drawn),0% (active)
15,Cc1ccc2onc(CC(=O)Nc3ccc(C(C)C)cc3)c2c1,85% (inactive)
16,Cc1ccc(C(C)C)c(OCCn2cc(C(=O)c3ccco3)c3ccccc32)c1,30% (inactive)
17,O=C(NCCO)C(=O)NCC(c1ccc2c(c1)OCO2)N1CCOCC1 (stereo not drawn),59% (inactive)
18,CC(Oc1ccccc1)C(=O)Nc1ccc(C(=O)OCc2cc(=O)n3ccsc3n2)cc1 (stereo not drawn),72% (inactive)
19,CCOC(=O)c1cc2sccc2n1CC(=O)NC(C)C,100% (inactive)
20,CN(C)CCNC(=O)C(=O)NCC(c1ccc2c(c1)OCO2)N1CCOCC1 (stereo not drawn),73% (inactive)
21,O=C(CN1C=NS(=O)(=O)c2ccc(C(F)(F)F)cc21)Nc1cccc(C(F)(F)F)c1,76% (inactive)
22,COc1ccccc1CNC(=O)CCC1N=C2c3ccccc3N=C(SCC(=O)NCCc3ccccc3)N2C1=O (stereo not drawn),129% (inactive)
23,O=C(Cn1cnc2onc(-c3ccc(F)cc3)c2c1=O)N1CCN(c2ccccc2F)CC1,71% (inactive)
24,COc1ccc(S(=O)(=O)c2c(Nc3c(C)cccc3C)sc(C(=O)c3ccc4c(c3)OCO4)c2N)cc1,74% (inactive)
